The sample as a whole holds a higher share of hits than the screen did.
Methyltransferases: Primary Screen for Target Class Profiling of Small Molecule Inhibitors of Methyltransferases; actives 3.9% (n = 25,000); calls only at 40 µM; purified enzyme, MTase-Glo SAH luminescence; stronger effect = lower value; call rule not given here
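Each enzyme was assayed with SAM and its substrate. SAH formation detected by MTase-Glo luminescence; single-point 40 uM screen[…].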
MTase-Glo ctr: inhibits MTase-Glo coupling enzymes without methyltransferase; actives 6% (n = 180); Potency, µM (titrated, usually from 57.3 µM), hits mostly inhibitors; AID 1745851; MTase-Glo coupled enzymes, SAH conversion luminescence, no MTase; shares compounds with Methyltransferases; active = well fitted inhibition curve with a large enough effect; inconclusive = small, poorly fitted or top-dose-only effect
Each line names hits and unclear results; the compound was inactive in the other large screens (follow-up assays come after a bar, where shown).

CC(C)c1ccc(-c2cc3n(n2)CC(C)(C(=O)NC2CCCCC2)N(C2CCCC2)C3=O)cc1 (configuration not stated)	none
Nc1nc2ccc(Cl)cc2c2nc(-c3ccco3)nn12	none
CCCn1c(=O)c2ccc(C(=O)NCC(C)C)cc2n2c(=O)n(CC(=O)Nc3cccc(Cl)c3)nc12	none
CC1CCN(CCCNC(=O)C2CCc3sc(C(=O)N4CCCC4)cc3C2)CC1 (configuration not stated)	Methyltransferases active | MTase-Glo ctr inactive
CCC(C(=O)NC)n1ccc2cc(S(=O)(=O)N3CCCCC3)ccc21 (configuration not stated)	none
COC(=O)c1ccc(NC(=O)N2Cc3c(sc4c3CCCC4)-n3cccc3C2c2cc(F)cc(F)c2)cc1 (configuration not stated)	none
CCN(CC)c1cc(CCC(=O)N2CCN(c3cccc(OC)c3)CC2)ccn1	Methyltransferases active | MTase-Glo ctr inactive
Cc1ccc(NC(=O)Cn2c(=O)oc3cc(S(=O)(=O)NCc4ccccc4)ccc32)cc1C	none
O=C(CSc1nnc2n(CCc3ccccc3)c(=O)c3ccccc3n12)Nc1cccc(Cl)c1	none
Cc1cc(C)cc(NC(=O)CCc2nnc3n(Cc4ccccc4Cl)c(=O)c4ccccc4n23)c1	none
Cn1ccc2c(C(=O)NCCc3cnc[nH]3)nc(-c3ccc(N4CCOCC4)cc3)cc21	Methyltransferases active | MTase-Glo ctr inactive
CCn1c(=O)n(CC)c2cc(S(=O)(=O)N3CCN(c4ccc(OC)cc4)CC3)ccc21	none
CCOC(=O)c1cc2n(n1)CC(C)(C(=O)NC1CCCCCC1)N(Cc1ccc(Cl)cc1)C2=O (configuration not stated)	none
O=C(/C=C/c1ccc(O)cc1)N[C@@H](Cc1ccc(O)cc1)C(=O)O	none
COc1ccc(C(=O)N2CCN(c3cc(-c4cccs4)[nH]n3)CC2)cc1OC	none
COc1ccc(Cn2c(=O)c3ccccc3n3c(-c4ccc(Cl)cc4)nnc23)cc1	none
CC(C)c1nccn1CCCNC(=O)c1ccc(N2CCCC(CO)C2)nc1 (configuration not stated)	Methyltransferases active | MTase-Glo ctr inactive
CCOC(=O)c1ccc(N2C(=O)CSc3c(c4ccccc4n3C)C2C(=O)NCCCOC(C)C)cc1 (configuration not stated)	none
CCN(Cc1nccn1C)C(=O)c1ccc(N2CCC(COC)C2)nc1 (configuration not stated)	none
COc1ccc(O[C@@H]2O[C@H](CO)[C@@H](O)[C@H](O)[C@H]2O)cc1OC	none
CCN(CC)CCNC(=O)CCc1nnc2n(Cc3ccccc3)c(=O)c3ccccc3n12	none
N#Cc1cc(CN2CCCC(C(=O)Nc3cccc(-c4ccc(F)cc4)c3)C2)c[nH]1 (configuration not stated)	Methyltransferases active | MTase-Glo ctr inactive
COc1ccc(/C=C/C(=O)O[C@@H]2[C@@H](O[C@@H]3O[C@H](CO)[C@@H](O)[C@H](O)[C@H]3O)[C@@H](O)[C@H](O[C@H]3C4C=CO[C@@H](O[C@@H]5O[C@H](CO)[C@@H](O)[C@H](O)[C@H]5O)C4[C@@]4(CO)O[C@@H]34)O[C@H]2C)cc1 (some centres not stated)	none
Cc1ccccc1NC(=O)c1ncn2c1C(=O)N(C1CC1)C(C)(C(=O)NCc1ccc(F)cc1)C2 (configuration not stated)	none
CCN(CC)Cc1cnc2c(C(=O)N3CCCN4CCC[C@H]4C3)cnn2c1	Methyltransferases active | MTase-Glo ctr inactive
CCC(C)(O)C(O)C(=O)OCc1ccc(O[C@@H]2O[C@H](CO)[C@@H](O)[C@H](O)[C@H]2O)c(OC)c1 (some centres not stated)	none
CC1(C(=O)NCc2ccccc2)Cn2c(nc3ccccc32)C(=O)N1Cc1ccc(Cl)cc1 (configuration not stated)	none
COc1ccc(CNC(=O)CCc2nnc3n(Cc4ccc(Cl)cc4)c(=O)c4ccccc4n23)cc1	none
O=C1NC2(CCN(Cc3ccccc3)C2)COc2ccccc21 (configuration not stated)	none
CC(C)CCNC(=O)C1(C)Cn2nc(C(=O)NCc3ccc4c(c3)OCO4)cc2C(=O)N1C (configuration not stated)	none
Cc1ccc(CN2C(=O)CSc3c(c4ccccc4n3C)C2C(=O)NCCCOC(C)C)cc1 (configuration not stated)	none
CCc1ccc(NC(=O)CSc2nnc3n(CC(C)C)c(=O)c4ccccc4n23)cc1	none
CC(C)CCn1c(=O)c2ccc(C(=O)NCC(C)C)cc2n2c(=O)n(Cc3ccccc3F)nc12	none
Cc1cnccc1NCCn1ccnc1-c1cc2n(n1)CCCNC2	Methyltransferases active | MTase-Glo ctr inactive
CN1CCN(CCCNC(=O)CCc2nnc3n(Cc4ccccc4Cl)c(=O)c4ccccc4n23)CC1	none
O=C(Cc1c[nH]c2ccccc12)NCCc1c[nH]c2ccc(Cl)cc12	none
Cc1ccc2n1CCN(C(=O)Nc1cccc(C(F)(F)F)c1)C2C(C)C (configuration not stated)	none
CCOc1ccccc1CNC(=O)c1cc2n(n1)CC(C)(C(=O)NCCC(C)C)N(C)C2=O (configuration not stated)	none
COc1cccc(S(=O)(=O)N2CCCC(c3nnnn3C)C2)c1 (configuration not stated)	none
Cc1ccc(CN2C(=O)c3cc(-c4ccccc4)nn3CC2(C)C(=O)NCc2ccccc2)o1 (configuration not stated)	none
CCOCCCNC(=O)CCc1nnc2n(Cc3ccc(F)cc3)c(=O)c3ccccc3n12	none
CCc1cc2c(cc3n2CC(C)(C(=O)NC2CCCCC2)N(c2ccc(Cl)cc2)C3=O)s1 (configuration not stated)	none
COc1ccc(C(=O)Cn2nc3n(C)c(=O)c4ccc(C(=O)NC5CCCCC5)cc4n3c2=O)cc1	none
CCn1cc(CN2CCN(C(=O)c3cccs3)CC2)ccc1=O	Methyltransferases active | MTase-Glo ctr inactive
CCCn1c(C)cnc1CC1CCN(C(=O)NCc2ccc(OC)cc2)C1 (configuration not stated)	Methyltransferases active | MTase-Glo ctr inactive
c1ccc(-c2cc3c(cn2)NCCN(Cc2ccccn2)C3)cc1	Methyltransferases active | MTase-Glo ctr inactive
COc1ccc(-c2cc(-c3cnn(C)c3)cn3cncc23)cn1	Methyltransferases active | MTase-Glo ctr inconclusive
c1ccc(Nc2cc3c(cn2)NCCN(Cc2ccccn2)C3)cc1	none
COc1ccc(Cl)cc1NC(=O)N1CCn2cccc2C1Cc1ccccc1 (configuration not stated)	none
COCCNC(=O)CCc1nnc2n(Cc3ccc(Cl)cc3)c(=O)c3ccccc3n12	none
O=C(NCc1ccc(F)cc1)c1ccc2c(=O)nc3c(-c4ccccc4)n[nH]n3c2c1	none
Cc1ccc(Cn2c(=O)c3ccccc3n3c(-c4ccccc4C)nnc23)cc1	none
Cc1cccc(CN2CCCC(C(=O)Nc3cccc(-n4cccn4)c3)C2)n1 (configuration not stated)	none
Cc1cc(C)cc(N2C(=O)c3cc4occc4n3CC2(C)C(=O)NC2CCCCC2)c1 (configuration not stated)	none
CN(C)[C@@H]1C[C@@H](CO)N(C(=O)c2csc3nc(-c4ccccc4Cl)cn23)C1	none
CC(=O)Nc1c2n(c3ccc(C)cc13)CC(C)(C(=O)NC1CCCCCC1)N(C1CCCC1)C2=O (configuration not stated)	none
CN(CC(=O)NCc1ccccc1Cl)S(=O)(=O)c1ccc2[nH]c3c(c2c1)CCCC3	none
COc1ccc(CN2C(=O)c3cc4ccccc4n3CC2(C)C(=O)NCCC(C)C)c(OC)c1 (configuration not stated)	none
COc1ccccc1CC(=O)N1CCCc2ncc(C(=O)Nc3cccc(Cl)c3)cc21	Methyltransferases active | MTase-Glo ctr inactive

Screens (PubChem)
